Pol iota inh: qHTS for Inhibitors of Polymerase Iota | DNA polymerase iota (Homo sapiens), Q9UNA4 | Pol iota fluorescent replication assay, 10 min | Potency, µM (doses to about 115 µM), hits mostly inhibitors | hit rate 1% among 390,000 | AID 588590, 2011
Target sequence (Q9UNA4 whole entry, looked up): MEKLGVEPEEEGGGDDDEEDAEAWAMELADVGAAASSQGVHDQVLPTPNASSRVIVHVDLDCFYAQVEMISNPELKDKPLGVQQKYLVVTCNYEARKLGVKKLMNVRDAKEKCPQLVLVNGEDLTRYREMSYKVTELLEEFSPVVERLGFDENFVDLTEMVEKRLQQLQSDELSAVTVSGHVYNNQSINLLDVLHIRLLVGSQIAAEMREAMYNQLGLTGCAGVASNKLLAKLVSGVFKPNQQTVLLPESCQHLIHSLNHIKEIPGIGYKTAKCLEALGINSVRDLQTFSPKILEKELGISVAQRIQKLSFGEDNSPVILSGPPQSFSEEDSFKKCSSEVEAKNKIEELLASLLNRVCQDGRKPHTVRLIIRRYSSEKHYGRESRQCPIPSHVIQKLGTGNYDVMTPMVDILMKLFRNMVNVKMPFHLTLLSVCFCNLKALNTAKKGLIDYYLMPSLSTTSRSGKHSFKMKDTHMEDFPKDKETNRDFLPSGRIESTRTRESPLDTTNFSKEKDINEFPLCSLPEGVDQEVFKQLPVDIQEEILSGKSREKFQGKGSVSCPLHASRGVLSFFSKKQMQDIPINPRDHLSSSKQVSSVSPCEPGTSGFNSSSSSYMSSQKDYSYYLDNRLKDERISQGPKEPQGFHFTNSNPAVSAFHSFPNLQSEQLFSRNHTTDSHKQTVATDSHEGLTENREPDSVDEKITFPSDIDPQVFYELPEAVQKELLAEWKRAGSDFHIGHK
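Pol iota at 10 nM preincubated 15 min with compounds at room temperature; reaction started with fluorescent substrate, 50 nM final. Fluorescence read kinetically at 0 and 10 min; buffer-only wells as negative control.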
Pol eta inh: qHTS for Inhibitors of Polymerase Eta | DNA polymerase eta (Homo sapiens), Q9Y253 | recombinant Pol eta, fluorescent DNA replication assay | Potency, µM (highest dose often 114 µM), usual class: inhibitors | hit rate 1.2% among 390,000 | AID 588591, 2011
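Fluorescent replication assay: 50 nM final substrate added after a 15 min room-temperature compound preincubation with 10 nM enzyme. Signal taken at 0 min and again at 10 min.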
FEN1 inh-1: qHTS Assay for the Inhibitors of Human Flap endonuclease 1 (FEN1); AID 588795, 2011; Potency, µM (highest dose often 114 µM), usual class: inhibitors; P39748; Recombinant FEN1 flap cleavage, fluorescence, 15 min; hit rate 0.35% among 390,000; also: nearly all actives have a fitted effect of over 65% in size
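Enzyme 10 nM, 15 min RT preincubation with compound; start with substrate 50 nM final; reads at 0 and 15 min; qHTS titration, four-parameter Hill fit.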
Pol beta inh: qHTS Assay for Inhibitors of DNA Polymerase Beta; P06746; Pol beta primer extension/strand displacement, fluorescence kinetic; Potency, µM (series often up to 114 µM), hits mostly inhibitors; hit rate 1.3% among 340,000; AID 485314, 2010
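Pol beta (10 nM) and compounds were preincubated 15 min at room temperature, then 50 nM substrate (final) started primer extension/strand displacement. Reads were taken at 0 and 10 min; concentration-response data were fitted to a four-parameter Hill equation.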
Pol kappa inh: qHTS for Inhibitors of Polymerase Kappa | Potency, µM (highest dose often 107 µM), usual class: inhibitors | AID 588579, 2011 | hit rate 0.53% among 400,000 | purified Pol kappa, fluorescent DNA synthesis assay, 10 min | DNA polymerase kappa (Homo sapiens), Q9UBT6
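Pol kappa 10 nM + cpd, 15 min RT; start w/ substrate 50 nM final; fluorescence kinetic read, 0 and 10 min. Neg ctrl: buffer, no enzyme.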
TDP1 inh: qHTS Assay for Inhibitors of Tyrosyl-DNA Phosphodiesterase (TDP1) | Tyrosyl-DNA phosphodiesterase 1 (Homo sapiens), Q9NUW8 | recombinant TDP1, AlphaScreen DNA substrate cleavage | Potency, µM (top dose mostly 130 µM), actives largely listed as inhibitors | hit rate 0.28% among 350,000 | AID 485290, 2010; also: nearly all actives have a fitted effect of over 40% in size
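Compounds were preincubated with Tdp1 (1 nM final) for 15 min at room temperature before substrate (15 nM final) started a 5 min reaction; beads (10 ug/ml final) were then added for 10 min before AlphaScreen detection.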
FEN1 inh-2: qHTS Assay for the Inhibitors of FEN1: Confirmatory Assay for Cherry-picked Compounds. shares compounds with FEN1 inh-1. FEN1 flap cleavage, TAMRA/BHQ2 fluorogenic DNA substrate. Potency, µM, most hits filed as inhibitors. hit rate 79% among 880. AID 720498, 2013; also: nearly all actives have a fitted effect of over 60% in size
Hits are given with their value; 0 = inactive; ? = inconclusive; - = not tested or not shown; [ ] = another dose, or the depositor's remark. Hits are enriched below; roughly 2.4% of the tested compounds scored in any of these assays. Calls follow the shape of the dose curve; as a rule, active = well fitted curve in the direction sought with a large enough effect; inconclusive = small, poorly fitted or top-dose-only effect, or another doubt; inactive = no such curve, though single readings can be large; an effect the other way counts as inactive or inconclusive.

SMILES	Pol iota inh	Pol eta inh	FEN1 inh-1	Pol beta inh	Pol kappa inh	TDP1 inh	FEN1 inh-2
Cc1cc(C(=O)Nc2sc3c(c2C#N)CCCC3)no1	?	0	0	0	0	0	-
C/C(=N\NC(=O)c1ccc(OC2OCCOC2Oc2ccc(C(=O)N/N=C(\C)c3ccncc3)cc2)cc1)c1ccncc1 (stereo not given)	?	?	0	?	0	0	67
CCc1ccc(NC(=O)Cn2c(=O)n(-c3ccc(OC)cc3)c(=O)c3ccc(C(=O)NCc4ccc(C)cc4)cc32)cc1	0	0	0	0	0	0	-
CCNc1nc(-c2cc(C)n(Cc3ccco3)c2C)cs1	0	0	0	?	0	0	-
C(=Nc1cccnc1)c1ccnc2ccccc12	0	-	0	-	0	-	-
COc1ccc(CNc2ncnc3c2[nH]c2cc(OC)c(OC)cc23)cc1	?	?	35µM	6.3µM	0	-	30
COc1ccc(S(=O)(=O)N2CCN(C(=O)c3ccc([N+](=O)[O-])o3)CC2)cc1	?	?	0	?	0	45µM	76
CC(=O)Nc1sc2c(c1-c1ccc3nc[nH]c3c1)CCNC2	-	-	-	-	-	-	38
Clc1ccc(Nc2ncnc3ccc(Br)cc23)cc1	?	0	?	0	0	0	-
Nc1ccc(Cn2ccc3c4c(N)nc(N)nc4ccc32)cc1	0	?	25µM	-	0	-	43
O=C(COC(=O)c1ccc([N+](=O)[O-])o1)NC1CCCc2ccccc21 (stereo not given)	?	?	?	-	0	0	24
COc1cccc(Nc2nc(C#N)nc(NC3CCCC3)n2)c1	-	-	-	-	-	0	-
COc1ccc(C2c3c(nc(C)[nH]c3=O)Oc3ccc4ccccc4c32)cc1OC (stereo not given)	-	-	-	-	-	0	-
CC(NC(=O)COC(=O)c1ccc([N+](=O)[O-])o1)c1ccccc1 (stereo not given)	?	89µM	?	-	0	0	15
CN1CCCC1CCNc1ncnc2ccc(-c3ccc4c(c3)OCO4)cc12 (stereo not given)	-	-	-	-	-	-	48
CN(C)CCNc1ncnc2ccc(-c3ccc4c(c3)OCO4)cc12	-	-	-	-	-	-	30
COC(=O)c1c(-c2cccs2)csc1NC(=O)c1ccc(C(C)C)cc1	0	0	?	0	0	?	-
c1ccc2c(N=NN3CCCCC3)ccnc2c1	0	-	0	-	0	-	-
Cc1sc(NC(=O)CSc2nc(O)cc(=O)[nH]2)nc1-c1ccccc1	?	0	50µM	0	0	0	67
COc1ccc(OC)c(Nc2nc(NCCO)c3ccccc3n2)c1	0	?	?	?	0	-	?
Cc1cccc(NC(=O)CN2C(=O)S/C(=C\c3ccc(-c4cccc(C(=O)O)c4C)o3)C2=O)c1	?	35µM	40µM	0	0	25µM	67
COc1ccc2[nH]c(C)c(C(=O)CNc3nccs3)c2c1	0	-	0	-	0	-	-
O=[N+]([O-])c1ccc(/C=C2\C=C(C(O)c3ccc([N+](=O)[O-])cc3)c3ccccc32)cc1 (stereo not given)	0	-	0	-	0	-	-
O=C(OCC(=O)N1CCc2ccccc21)c1ccc([N+](=O)[O-])o1	?	?	?	-	0	0	8.5
CN1CCN(c2cccc(Nc3nn4c(=O)c5ccccc5nc4s3)c2)CC1	-	-	-	-	-	-	43
SMILES	Pol iota inh	Pol eta inh	FEN1 inh-1	Pol beta inh	Pol kappa inh	TDP1 inh	FEN1 inh-2
NCCCNc1ncnc2ccc(-c3ccc4c(c3)OCO4)cc12	-	-	-	-	-	-	38
COC(=O)NC(c1ccco1)[C@@]1(C(=O)OC)CCCC1=O (stereo not given in full)	-	-	-	-	-	0[21 µM]	-
Cc1ccc(-c2nn(C)c(=O)c3ccccc23)cc1S(=O)(=O)NCCN1CCOCC1	?	?	0	0	0	0	-
Cc1cc[n+](CC(=O)c2ccc(F)cc2)c2ccccc12	0	-	0	-	0	-	-
CC(C)[C@@H]1CC[C@@H](C)C[C@@H]1P(=O)(c1ccccc1)c1ccccc1	-	-	?	-	0	-	-
COc1ccc(OC)c(/C=C2\C=Cc3ccccc32)c1	0	-	?	-	0	-	-
COc1ccc(/C=C2\SC(=S)N(NS(=O)(=O)c3ccccc3)C2=O)c(OC)c1	0	?	0	0	0	-	-
CN(C)Cc1ccccc1-c1cncnc1NCc1cccnc1	-	-	-	-	0	-	-
Cc1cc(C)nc(NC(=O)CSc2nn(-c3ccccc3)c(=S)s2)n1	?	0	?	40µM	0	-	?
O=C(COC(=O)c1ccc([N+](=O)[O-])o1)NCc1ccc2c(c1)OCO2	?	79µM	18µM	-	0	0	7.6
Cc1ccc(NC(=O)c2cccs2)cc1NC(=O)c1cccc(F)c1	0	0	0	0	0	-	-
C[n+]1ccc(/C=C/c2ccc(F)cc2)c2ccccc21	0	-	0	-	0	-	-
Cc1ccc(-n2cc(C(=O)OCc3ccc(F)c(F)c3)c3ccccc3c2=O)cc1	0	0	0	0	0	0	-
CN(C)CCNc1ccc(CO)c2oc3ccc(O)cc3c(=O)c12	?	0	35µM	-	0	-	30
Cc1ccc(C(=O)CSc2nnc(-c3ccco3)n2C)cc1	0	0	0	0	0	0	-
CCn1cnc2c(Nc3ccc(CCC(=O)N=C(N)N)cc3)nc(C#N)nc21	-	-	-	-	-	0	-
COc1ccc(Cl)c(Cn2cnc3c(cnn3C(C)(C)C)c2=O)c1	0	-	0	-	0	-	-
COc1ccccc1N1CCN(c2ccc(=O)n(CC(=O)O)n2)CC1	0	?	0	0	0	0	-
Cc1nnc(NC(=O)CSc2ccc(-c3ccc(Cl)cc3)nn2)s1	0	0	0	0	0	0	-
Cc1cc(C)c2nccc(C)c2c1	0	-	0	-	0	-	-
CC(OC(=O)c1ccc([N+](=O)[O-])s1)C(=O)NC1CCCCC1C (stereo not given)	?	0	0	-	0	0	12
COc1ccccc1NC(=O)C(=O)N/N=C/c1cccs1	0	?	32µM	?	0	0	30
CCN1CCN(c2cccc(Nc3nn4c(=O)c5ccccc5nc4s3)c2)CC1	-	-	-	-	-	-	?
Cc1ccc2c(c1)-c1onc(C(=O)N3CCN(c4cccc(C)c4C)CC3)c1CO2	0	0	0	0	0	0	-

High-throughput results as filed in PubChem.
